Results as given in article PMC10943123.

Target: Small nuclear ribonucleoprotein G (UniProt P62308)
Experiment: cross-link between two proteins; cross-linking mass spectrometry

In the case of “Small nuclear ribonucleoprotein-associated proteins B and B', P14678”, the “listed as a hit” value is reported as “yes”.
